The nature of assay [1]: Viability qHTS for spleen associated tyrosine kinase inhibitor (SYKi) naive MV4-11 cells (AID 1963823). Note: nearly all actives have a fitted effect of over 40% in size. Note: potency is the fitted concentration of half-maximal effect. In short, it runs like this: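 Viability of MV4-11 AML cells lacking prior SYK inhibitor exposure is scored by CellTiter-Glo luminescence following 72 hr compound incubation at 37 C, 5% CO2, seeded at 500 cells per well.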
A general note: qHTS replaces the single test concentration by a dilution series.

Assay [2] is described as follows: Viability qHTS for spleen associated tyrosine kinase inhibitor (SYKi) drug resistant MV4-11 cells (AID 1963824). Note: nearly all actives have a fitted effect of over 35% in size. Note: potency is the fitted concentration of half-maximal effect. In short, it runs like this:
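SYK-inhibitor-resistant MV4-11 AML cells were seeded at 500 per well onto compound and cultured 72 hours (37 °C, 5% CO2). CellTiter-Glo was then added, and after 10 min at room temperature, luminescence gave viability.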

Assay [3] in a line: Quantitative highthroughput screen to assess conditional lethalithy of P12 Ichikawa cells grown in RPMI1640 with dialyzed fetal bovine serum (RPMI+ds) (AID 1963880). Note: potency is the fitted concentration of half-maximal effect; nearly all actives have a fitted effect of over 35% in size. To be noted: Potency: P12-Ichikawa viability. The method, boiled down: (§1)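 Each medium arm—HPLM with 10% dialyzed FBS, or RPMI1640 with 5 mM glucose and 10% untreated or dialyzed FBS—was screened against an 11-point, 3-fold compound titration for 48 h at 37 °C, with CellTiter-Glo luminescence as endpoint.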

Assay [4] is described as follows: Quantitative highthroughput screen to assess conditional lethalithy of SEM cells grown in RPMI1640 with unreated serum (RPMI+s) (AID 1963883). Note: potency is the fitted concentration of half-maximal effect; nearly all actives have a fitted effect of over 35% in size. In short, it runs like this: as §1
The nature of assay [5]: Quantitative highthroughput screen to assess conditional lethalithy of SEM cells grown in RPMI1640 with dialyzed fetal bovine serum (RPMI+ds) (AID 1963884). Note: potency is the fitted concentration of half-maximal effect; nearly all actives have a fitted effect of over 35% in size. In short, it runs like this: as §1
Assay [6] in a line: Cellular viability qHTS for adrenocortical cancer (ACC) cell line NCI-H295R (AID 1963990). Note: nearly all actives have a fitted effect of over 60% in size. Note: potency is the fitted concentration of half-maximal effect. In short, it runs like this: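 Readout: CellTiter-Glo luminescence, 20 min RT. Exposure: 48 h, 37C/5% CO2. Cells: NCI-H295R, ITS-DMEM serum-free. Range: up to 46 uM. Analysis: 4PL fit, IC50 plus efficacy.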
The nature of assay [7]: Cellular viability qHTS for adrenocortical cancer (ACC) cell line SW-13 (AID 1963989).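 For activity (max response): cells grown in serum-free medium with ITS supplement; % is set by controls: 0 for no effect and ±100 for the full control effect.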 Note: nearly all actives have a fitted effect of over 65% in size. Note: potency is the fitted concentration of half-maximal effect. As to conditions: SW-13 ACC cells viability, CellTiter-Glo, 48 h; activity (max response): active compounds read low. In short, it runs like this:
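Compound titrations (up to 46 uM final, in DMSO) were applied to SW-13 cells for 48 h at 37C/5% CO2. Reading used CellTiter-Glo after 20 min at room temperature; fitted curves yielded IC50 and efficacy.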

Assay [8] is described as follows: Quantitative highthroughput screen to assess conditional lethalithy of SEM cells grown in Human Plasma-Like Medium with dialyzed fetal bovine serum (HPLM+ds) (AID 1963882). For Viability: series mostly up to about 46 µM. Note: nearly all actives have a fitted effect of over 35% in size. Note: potency is the fitted concentration of half-maximal effect. The method, boiled down:
as §1

A short description of assay [9]: Quantitative highthroughput screen to assess conditional lethalithy of P12 Ichikawa cells grown in RPMI1640 with untreated serum (RPMI+s) (AID 1963881). As to conditions: Potency: viability. The method, boiled down:
as §1

Each structure is given as a SMILES string. Several values for one entry are separate records, joined by “and”; a condition that tells them apart may be missing. Identical values can stand only once. Records with an inconclusive call do not appear. Unmarked numbers belong to inactive results. Activity calls are given as the source filed them. Calls come from the whole dose curve; as a rule, active = well fitted curve in the direction sought with a large enough effect; inconclusive = small, poorly fitted or top-dose-only effect, or another doubt; inactive = no such curve, though single readings can be large; an effect the other way counts as inactive or inconclusive.

As to `COc1cc2c(N3CCN(C(=O)Nc4ccc(OC(C)C)cc4)CC3)ncnc2cc1OCCCN1CCCCC1`, the Potency in assay [1] is 231 nM (active) and 235 nM (active); in assay [2] it was 366 nM (active) and 662 nM (active); in assay [3] it was 8.33 µM (active); in [4] it was 0.469 µM (active); in assay [5], 0.132 µM (active). Also, the Potency entry in assay [6] was “inactive”.
`CCNC(=O)NCc1cccc(Cl)c1`: the Potency entry in assay [1] and in [2] was “inactive” in each case. Besides, in [7], the activity (max response) was -4.81%.
Turning to `CCOc1ccn(-c2ccc(F)cc2)c(=O)c1C(=O)Nc1ccc(Oc2ccnc(N)c2Cl)c(F)c1`, the Potency is 366 nM (active) and 525 nM (active) in assay [1]; 580 nM (active) and 1.05 µM (active) in assay [2]; 1.48 µM (active) in assay [8]; 3.32 µM (active) in [4]; 2.09 µM (active) in assay [5]; 14.1 µM (active) in [6].
In the case of `CC[C@H](CC#N)OC(=O)N[C@@H](C)c1cccc(NC(=O)Nc2ccc(-c3cnco3)c(OC)c2)c1`, the Potency was 326 nM (active) and 263 nM (active) in assay [1]; 231 nM (active) and 263 nM (active) in [2]; 2.09 µM (active) in [4]; 28.2 µM (active) in assay [7].
For `Clc1cc(Cl)cc(CNc2ncncc2-c2ccc3c(c2)OCO3)c1`, the Potency in [1] was 20.6 µM (active); in [2] it was 9.34 µM (active); in [4] it was 26.4 µM (active); in [7], 10 µM (active); in assay [6], 3.55 µM (active).
`CCCCCOc1ccccc1/C(=C\SC)n1ccnc1`: the Potency in [1] was 11.9 µM (active); in assay [2] it was 18.8 µM (active); in assay [7], 23.1 µM (active).
For the compound `CC1(C)CCC2=C(O1)c1ccccc1C(=O)C2=O`, the Potency is 8.33 µM (active) in assay [1]; 7.42 µM (active) in assay [2]; 26.4 µM (active) in assay [8]; 26.4 µM (active) in [4]; 18.7 µM (active) in [5]; 15.8 µM (active) in assay [7]. In [6], the Potency was 8.91 µM (active).
For the compound `S=C(NCc1ccc2c(c1)OCO2)N1CCN(c2ncnc3c2oc2ccccc23)CC1`, the Potency in assay [1] is 3.32 µM (active); in assay [2] it was 1.86 µM (active); in [4], 42.9 µM (active); in assay [5] it was 27 µM (active).
As to `CN(c1ncccc1CNc1nc(Nc2ccc3c(c2)CC(=O)N3)ncc1C(F)(F)F)S(C)(=O)=O`, the Potency in [1] was 0.366 µM (active); in assay [2], 0.731 µM (active); in [8], 2.96 µM (active); in [4], 2.64 µM (active); in assay [5], 1.05 µM (active); in [7], 31.6 µM (active).
With `CN(C)CCc1c[nH]c2ccc(CS(=O)(=O)N3CCCC3)cc12`, the Potency entry in [1], in assay [2], in assay [9], in assay [8] and in assay [6] was “inactive” each time. The Potency in assay [4] is 5.9 µM (active); in assay [5], 14.8 µM (active). In addition, the activity (max response) in assay [7] was -4.49% and 5.74%.
With `CCCCCCCC/C=C\CCCCCCCC(=O)NCc1ccc(O)c(OC)c1`, the Potency result in assay [1] is “inactive”. The Potency in [2] was 0.668 µM (active); in [7], 3.26 µM (active).
As to `COC(=O)[C@@H](N)Cc1ccc(O)c(O)c1`, the Potency entry in assay [1] and in assay [2] was “inactive” in each case. Moreover, the activity (max response) in assay [7] is -15%.
For the compound `COc1cc(C(=O)OC(COCCC(C)C)CN2CCOCC2)cc(OC)c1OC` (stereo not drawn), the Potency entry in assay [1] and in assay [2] was “inactive” throughout. In addition, in assay [7], the activity (max response) was 9.82%.
As to `NC(=NCCCCCCN=C(N)/N=C(\N)Nc1ccc(Cl)cc1)/N=C(\N)Nc1ccc(Cl)cc1`, the Potency is 5.31 µM (active) and 1.84 µM (active) in [1]; 2.99 µM (active) and 1.64 µM (active) in assay [2]; 5.17 µM (active) in assay [7].
Regarding `C=CC(=O)N1CCC(CNc2ncnc(N)c2-c2ccc(Oc3ccccc3)cc2)CC1`, the values for the Potency in [1] and in assay [2] were 5.9 µM (active) and 8.33 µM (active), respectively. Also, the activity (max response) in assay [7] is -22.9%.
Regarding `O=C1NC(=O)/C(=C/c2cccc(C(F)(F)F)c2)S1`, the Potency entry in assay [1] and in assay [2] was “inactive” each time. The Potency in assay [7] is 25.1 µM (active).
In the case of `Cn1c(NC[C@@H](N)Cc2ccccc2)nc(-c2ccncc2)c(-c2ccc3ccccc3c2)c1=O`, the values for the Potency in assay [1], in assay [2] and in [7] were 7.42 µM (active), 6.61 µM (active) and 28.2 µM (active), respectively.
`O=C(O)COC(=O)Cc1ccccc1Nc1c(Cl)cccc1Cl`: the Potency result in [1] and in assay [2] was “inactive” in each case. The activity (max response) in assay [7] was 7.51%.
Consider `N[C@@H](Cc1ccc(O)cc1)C(=O)O`, for which the viability (% of control) in assay [1] is 88.5% [at 9.25 µM]. Further, the viability, % of control in assay [2] was 81.6% [at 9.25 µM]. In addition, the activity (max response) in [7] is 7.19%.
Consider `C[C@@H]1CN(CC(=O)Nc2ccc3c(c2)Cc2cccc(-c4cc(=O)cc(N5CCOCC5)o4)c2S3)C[C@H](C)O1`, for which the Potency in assay [1] is 8.33 µM (active); in assay [2] it was 4.68 µM (active); in assay [7], 28.2 µM (active).
As for `CC1(N)CCN(c2cccnc2NC(=O)c2nc(-c3ncccc3C(F)(F)F)cnc2N)CC1`, the Potency is 5.9 µM (active) in assay [1], 11.8 µM (active) in assay [2] and 17.8 µM (active) in assay [7].
On to `CC1=C(C(=O)O)N2C(=O)[C@@H](NC(=O)[C@H](N)c3ccccc3)[C@H]2SC1`, for which the Potency result in [1] and in [2] was “inactive” throughout. For the same compound, the activity (max response) in [7] was 10%.
